In PubChem BioAssay:
The source made the active and inactive calls.

Legend:
[1] = E. coli DRC41 culture turbidity changes, primary screen, E. coli filamentation inducer project, strain DRC41, OD650, 48 h (AID 1152);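 also: E. coli MC1000 strain DRC41 lacking acrAB efflux pump and sulA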; conditions: E. coli DRC41 (acrAB sulA), higher = more signal, called active from +8 up or from −8 down
[2] = small-molecule binders of probe aLefty1, primary screen, biochemical, small-molecule microarray, 635/667 nm fluorescence (AID 1153); conditions: higher = more signal;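 also: score merges spot fluorescence with signal-to-noise ratio from the scanned slide images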
[3] = PSAC antagonists in infected red cells, primary screen, cell-based, P. falciparum Indochina, OD700, 1 h (AID 1154); conditions: P. falciparum Indochina infected RBC osmotic lysis, higher = more signal, called active from +8 up or from −8 down
[4] = PSAC antagonists in infected red cells, primary screen, cell-based, P. falciparum Indochina, OD700, 2 h (AID 1155);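 also: lysis reports solute entry through the parasite surface anion channel PSAC; channel blockers reduce lysis of infected cells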; conditions: P. falciparum Indochina infected erythrocytes, osmotic lysis OD700; higher = more signal, called active from +8 up or from −8 down
[5] = osmotic lysis modulators in infected erythrocytes, primary screen, PSAC antagonist project, cell-based, P. falciparum Indochina, OD700, 3 h (AID 1156); conditions: higher = more signal, called active from +8 up or from −8 down
[6] = PSAC antagonists in infected red cells, primary screen, cell-based, P. falciparum Indochina, OD700, 18 h (AID 1157); conditions: P. falciparum Indochina infected erythrocytes, osmotic lysis OD700, 18 h; higher = more signal, called active from +8 up or from −8 down
[7] = modulators of S6 phosphorylation in cells, primary screen, cell-based, A549, cytoblot, luminescence, serum-stimulated (AID 1158); conditions: A549 phospho-S6 cytoblot, 5 h, higher = more signal;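 also: serum-stimulated A549 lung adenocarcinoma cells; signal is phosphorylated S6 detected by cytoblot immunostaining with HRP secondary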
[8] = target: NADPH oxidase 2 (Homo sapiens) (UniProt P04839); test: NOX2-dependent H2O2 signal modulators, primary screen, NOX inhibitor project, cell-based, HEK293-NOX2, PMA-stimulated, Amplex Red fluorescence (AID 1159); conditions: 45 min, higher = more signal, called active from +8 up or from −8 down; also: test concentration not given here
Sequence of NADPH oxidase 2 (Homo sapiens) (P04839 whole entry, looked up): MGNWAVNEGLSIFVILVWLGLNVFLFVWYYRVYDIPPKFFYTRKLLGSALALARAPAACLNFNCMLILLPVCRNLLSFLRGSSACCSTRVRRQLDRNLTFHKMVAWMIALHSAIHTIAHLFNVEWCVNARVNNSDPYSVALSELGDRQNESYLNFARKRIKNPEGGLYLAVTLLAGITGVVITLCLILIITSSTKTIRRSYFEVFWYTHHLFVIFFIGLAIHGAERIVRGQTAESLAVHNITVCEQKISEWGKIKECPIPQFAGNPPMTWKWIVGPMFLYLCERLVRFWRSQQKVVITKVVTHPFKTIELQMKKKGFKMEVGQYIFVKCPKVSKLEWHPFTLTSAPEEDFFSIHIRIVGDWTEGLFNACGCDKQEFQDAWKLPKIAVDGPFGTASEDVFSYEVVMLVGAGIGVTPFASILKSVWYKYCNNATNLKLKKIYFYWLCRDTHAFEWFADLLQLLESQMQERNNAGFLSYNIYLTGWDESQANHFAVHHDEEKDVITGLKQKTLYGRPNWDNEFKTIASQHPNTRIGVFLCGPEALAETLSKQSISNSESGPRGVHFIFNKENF

[9] = target: NADPH oxidase 4 (Homo sapiens) (UniProt Q9NPH5); test: NOX4-dependent H2O2 signal modulators, primary screen, NOX inhibitor project, cell-based, HEK293-NOX4, tetracycline-induced, Amplex Red fluorescence (AID 1160); conditions: 45 min, higher = more signal, called active from +8 up or from −8 down
Sequence of NADPH oxidase 4 (Homo sapiens) (Q9NPH5 whole entry, looked up): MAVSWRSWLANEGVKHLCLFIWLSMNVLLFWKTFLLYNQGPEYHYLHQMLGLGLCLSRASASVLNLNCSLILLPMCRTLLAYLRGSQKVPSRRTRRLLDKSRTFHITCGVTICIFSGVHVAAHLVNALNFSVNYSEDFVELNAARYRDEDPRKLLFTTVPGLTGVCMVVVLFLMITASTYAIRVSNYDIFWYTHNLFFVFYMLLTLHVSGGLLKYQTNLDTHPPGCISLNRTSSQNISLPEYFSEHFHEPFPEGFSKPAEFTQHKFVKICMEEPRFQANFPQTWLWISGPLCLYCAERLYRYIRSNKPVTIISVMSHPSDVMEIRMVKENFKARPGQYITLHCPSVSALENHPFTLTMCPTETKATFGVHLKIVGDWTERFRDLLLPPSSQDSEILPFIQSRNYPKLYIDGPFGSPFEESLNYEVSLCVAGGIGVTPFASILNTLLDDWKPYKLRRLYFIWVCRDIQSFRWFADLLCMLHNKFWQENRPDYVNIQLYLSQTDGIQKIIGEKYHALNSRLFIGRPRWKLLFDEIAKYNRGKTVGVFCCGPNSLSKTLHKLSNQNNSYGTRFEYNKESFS

[10] = target: NADPH oxidase 5 (Homo sapiens) (UniProt Q96PH1); test: NOX5-dependent H2O2 signal modulators, primary screen, NOX inhibitor project, cell-based, HEK293-NOX5, Amplex Red fluorescence (AID 1161); conditions: HEK293-NOX5, ionomycin, 45 min, higher = more signal
Sequence of NADPH oxidase 5 (Homo sapiens) (Q96PH1 whole entry, looked up): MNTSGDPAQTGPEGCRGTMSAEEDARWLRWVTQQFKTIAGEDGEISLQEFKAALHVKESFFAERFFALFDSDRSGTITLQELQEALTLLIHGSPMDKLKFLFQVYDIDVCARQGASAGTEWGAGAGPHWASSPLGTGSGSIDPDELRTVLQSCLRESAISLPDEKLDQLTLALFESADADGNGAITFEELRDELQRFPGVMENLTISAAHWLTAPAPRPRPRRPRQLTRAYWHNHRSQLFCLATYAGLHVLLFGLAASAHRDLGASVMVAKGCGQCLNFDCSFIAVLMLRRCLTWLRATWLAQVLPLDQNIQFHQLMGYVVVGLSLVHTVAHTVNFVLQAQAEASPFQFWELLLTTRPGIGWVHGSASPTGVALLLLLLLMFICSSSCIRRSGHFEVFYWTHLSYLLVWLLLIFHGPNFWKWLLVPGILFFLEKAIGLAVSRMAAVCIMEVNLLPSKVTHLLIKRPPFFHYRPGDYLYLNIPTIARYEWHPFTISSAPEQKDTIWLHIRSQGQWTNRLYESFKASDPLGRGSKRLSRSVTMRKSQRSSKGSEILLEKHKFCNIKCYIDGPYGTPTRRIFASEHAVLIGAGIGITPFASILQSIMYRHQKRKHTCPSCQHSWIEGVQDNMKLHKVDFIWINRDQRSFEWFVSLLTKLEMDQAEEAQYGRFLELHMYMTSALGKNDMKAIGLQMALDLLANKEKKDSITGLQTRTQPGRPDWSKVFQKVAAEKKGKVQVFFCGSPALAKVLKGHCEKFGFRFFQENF

| Structure (SMILES) | z-score [1] | composite z-score [2] | z-score [3] | z-score [4] | z-score [5] | z-score [6] | z-score [7] | z-score [8] | z-score [9] | z-score [10] |
| --- | --- | --- | --- | --- | --- | --- | --- | --- | --- | --- |
| CO[C@H]1O[C@H](CO)[C@@H](OC(=O)Nc2ccc(Oc3ccccc3)cc2)[C@H](OC(=O)Nc2ccccc2-c2ccccc2)[C@@H]1OC(=O)Nc1ccccc1-c1ccccc1 | 0.963 (inactive) | 0.361 | 0.484 (inactive) | 1.04 (inactive) | 0.228 (inactive) | 0.766 (inactive) | 0.322 | 2.06 (inactive) | 0.707 (inactive) | 0.356 |
| O=C1c2ccccc2[C@@]2(Cc3ccccc3N(C3CC3)C2=O)[C@H](c2ccc(CO)cc2)N1C1CCCCC1 | -0.301 (inactive) | -0.0066 | 0.667 (inactive) | -0.0557 (inactive) | 0.181 (inactive) | 0.181 (inactive) | -0.0814 | 0.112 (inactive) | -1.7 (inactive) | -1.45 |
| O=C(O)[C@H](Cc1ccccc1)n1cc(-c2ccccn2)nn1 | -0.267 (inactive) | -0.0969 | -0.258 (inactive) | -0.431 (inactive) | -0.906 (inactive) | -0.0561 (inactive) | -0.428 | -1.61 (inactive) | -0.653 (inactive) | -1.24 |
| COCCOC(=O)N1C(=O)[C@@]2(c3cc(C#CC4=CCCCC4)ccc31)[C@H](c1ccccc1OCCO)N1[C@H](c3ccccc3)[C@H](c3ccccc3)OC(=O)[C@H]1[C@@H]2C(=O)N1CCc2cc(OC)c(OC)cc2C1 | -0.26 (inactive) | -0.715 | 2.7 (inactive) | 1.85 (inactive) | 0.578 (inactive) | 1.02 (inactive) | 0.128 | 1.41 (inactive) | 0.739 (inactive) | 1.53 |
| COc1c(C)cc(-c2cc3c(c(-c4ccccc4)n2)[Si](C(C)C)(C(C)C)OC3)cc1C | 0.118 (inactive) | -0.0287 | 1.54 (inactive) | 0.494 (inactive) | 0.392 (inactive) | 0.506 (inactive) | 0.768 | 0.956 (inactive) | 0.103 (inactive) | 0.829 |
| C[C@]1(C(=O)O)c2ccccc2C(=O)N(Cc2ccccc2)[C@H]1c1ccc(CO)cc1 | 0.576 (inactive) | -0.147 | 3.5 (inactive) | 0.52 (inactive) | 1.06 (inactive) | 0.548 (inactive) | -0.0555 | 0.67 (inactive) | 0.917 (inactive) | 0.42 |
| O=C1OCCC=C[C@H]2OC34C=CCN(c5ccc(Cl)cc5)C(=O)[C@H]3N(CCCCCO)C(=O)[C@@H]4C12 (stereo not given in full) | 1.81 (inactive) | 0.211 | 2.21 (inactive) | 0.355 (inactive) | 1.63 (inactive) | 0.795 (inactive) | 0.0411 | 1.69 (inactive) | 0.747 (inactive) | 2.35 |
| COc1ccc([Si](C)(C)[C@H]2[C@H](CCn3cc([C@H](O)c4ccccc4)nn3)O[C@@]3(C(=O)N(Cc4ccc(N5CCC5=O)cc4)c4ccccc43)[C@@H]2C)cc1 | 0.503 (inactive) | 0.0341 | 30.5 (active) | 27.1 (active) | 1.25 (inactive) | 2.07 (inactive) | 0.436 | 0.923 (inactive) | 1.6 (inactive) | 2.22 |
| COc1ccc(C(O)C2C=CC3C(=O)N(C)C(=O)C3N2N2CCCCC2)cc1 (stereo not given) | -0.625 (inactive) | 0.381 | 1.41 (inactive) | 1.36 (inactive) | -0.138 (inactive) | 1.25 (inactive) | -0.734 | -0.378 (inactive) | -0.744 (inactive) | -0.369 |
| CC[C@H]1C2=C3C(CC[C@H]4C(OCc5ccc(F)cc5C(F)(F)F)OC[C@](C)([C@@H]34)N(C(=O)OC(C)(C)C)C2)C2COC(=O)OCC21 (stereo not given in full) | -2.17 (inactive) | 0.513 | 1.28 (inactive) | 0.584 (inactive) | 1.63 (inactive) | 0.91 (inactive) | -0.445 | -0.582 (inactive) | -1.74 (inactive) | -1.5 |
| C=C(CCCC)/C(=C/C[C@@H](OC(=O)c1ccncc1)c1cccc(OCCO)c1)c1cnc2ccccc2c1 | 0.0513 (inactive) | 0.284 | 19.1 (active) | 3.53 (inactive) | 0.902 (inactive) | 1.12 (inactive) | 0.462 | -1.21 (inactive) | -0.36 (inactive) | -0.509 |
| COc1ccc(NC(=O)O[C@H]2[C@H](OC(=O)Nc3ccc4c(c3)OCO4)[C@@H](OC(=O)Nc3ccc4c(c3)OCO4)[C@@H](OC)O[C@@H]2CO)cc1 | 0.898 (inactive) | 0.33 | 5.81 (inactive) | 1.13 (inactive) | 0.081 (inactive) | 0.521 (inactive) | -0.182 | -3.33 (inactive) | -0.666 (inactive) | -2.16 |
